Measurements published in PubChem BioAssay AID818 (SRMLSC, 2007).
In all, about 140,000 compounds went through this assay and about 2,100 (1.5%) were called active. The entries come from a sample that favours actives as a whole. A number with no mark means an inactive call.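 The calls were made as follows: active = viability at or under a set limit, the compound median less 4 SD (cut at about 6% in these data); inactive = the rest.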

Experiment: primary screen for suppressors of beta-catenin knockout HCT116 cell growth, colon tumor, human (AID 818);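 also: 0% = Hyamine 1622 control at 20 µM and 100% = untreated cell control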
Settings: CellTiter-Glo, 60 h, at 10 µM, stronger effect = lower value
In the case of CN=C1S/C(=C\c2ccc(Sc3ccc(Cl)cc3)o2)C(=O)N1C, the viability is reported as 96.9%. CCCC(NS(=O)(=O)c1ccc(OC)cc1)C(=O)O (configuration not stated) gave a viability of 92.4%. CCOC(=O)c1nn(-c2ccccc2F)c2nc(Nc3ccccc3)cc(=O)n12 gave a viability of 94.3%. In the case of Cc1ccc(NC(=O)CN(C)Cc2ccc(F)cc2)c([N+](=O)[O-])c1, the viability is reported as 91.3%. COc1cccc(NC(=O)Cc2ccc(C)cc2)c1 gave a viability of 99.6%. CC1(C)CC(=O)C/C(=N\NC(=O)c2cccs2)C1 gave a viability of 93%. In the case of Cc1cc(NC(=O)/C=C/C(=O)N(c2ccccc2C)C(C(=O)NC2CCCC2)c2ccc(F)cc2)no1 (configuration not stated), the viability is reported as 5.76% (active). With CCN(CC)CCNCc1ccc(OCc2ccc(Cl)nc2)c(OC)c1 the viability was 96.9%. Work on CCN(C(=O)COc1cccnc1[N+](=O)[O-])C1CCS(=O)(=O)C1 (configuration not stated) yielded a viability of 85.6%. In the case of Cc1cc(Br)ccc1NC(=O)C1CCCO1 (configuration not stated), the viability is reported as 96.2%. COc1cccc2cc(C(=O)N3CCN(C(=O)c4ccccc4)CC3)c(=O)oc12 showed a viability of 100%. In the case of CCc1ccc(-c2nn(-c3ccccc3)cc2CSC(=N)N)cc1, the viability is reported as 1.57% (active). CC1CCN(c2ccc(C(=O)NCc3ccc4c(c3)OCO4)cc2[N+](=O)[O-])CC1 gave a viability of 94.5%. In the case of COc1ccc(Oc2c(Cl)cnn(-c3ccccc3)c2=O)cc1, the viability is reported as 5.5% (active). Compound COc1ccc(O[C@H]2C=C[C@@H](c3ccccc3)O[C@@H]2CO/N=C/C[C@@H]2C=C[C@H](OC(C)=O)[C@@H](COC(C)=O)O2)cc1 has a viability of 88.8%. Work on COc1ccc(CCNc2cc(C)nc3c(-c4ccc(Cl)cc4)c(C)nn23)cc1OC yielded a viability of 74.8%. In the case of O=C1Nc2ccccc2C12Nc1ccccc1S2 (configuration not stated), the viability is reported as 86.2%. With Cc1cccc(N2CCN(C(=O)c3ccccc3NC(=O)C3CCCCC3C(=O)O)CC2)c1 (configuration not stated) the viability was 93.7%. With O=C(Cc1cccc2ccccc12)NCCC1=CCCCC1 the viability was 85.5%. COc1ccccc1OCc1ccc(C(=O)N2CCN(C)CC2)o1 showed a viability of 101%. In the case of CCOC(=O)c1cc2c(=O)n3ccccc3nc2n(CC(C)C)c1=NC(=O)c1c(-c2c(F)cccc2Cl)noc1C, the viability is reported as 66.4%. For O=C1c2ccccc2NC(c2ccc(-c3cccc(Cl)c3)o2)N1O (configuration not stated), the viability was 2.84% (active). In the case of OC(CNCC1CCCO1)Cn1c2ccc(Br)cc2c2cc(Br)ccc21 (configuration not stated), the viability is reported as 1.48% (active). In the case of Cc1ccc(-c2nn(-c3ccccc3)cc2/C=N/NC(=O)c2ccc3c(c2)OCO3)cc1, the viability is reported as 36.6%. In the case of CCCN1C(=O)C(Cc2nc3ccccc3c(=O)n2-c2ccccc2)c2cc(C)ccc21 (configuration not stated), the viability is reported as 74.7%. In the case of CCCCCC(=O)Nc1ccc(C(=O)N/N=C/c2ccc([N+](=O)[O-])cc2)cc1, the viability is reported as 4.26% (active). Work on CC(C)(C)SCCNC(=O)c1cccc([N+](=O)[O-])c1 yielded a viability of 97.8%. Cc1ccc(S(=O)(=O)NCCSc2ccccc2)cc1[N+](=O)[O-] gave a viability of 104%. Cc1cccc(-n2c(C)cc(/C=N\NC(=O)c3cccs3)c2C)c1 showed a viability of 60.6%. CSc1nc(N)c(C#N)c(-c2ccccc2Cl)c1C#N showed a viability of 89.2%. For O=C(CCCN1C(=O)/C(=C/c2ccco2)SC1=S)Nc1ccccc1, the viability was 25.7%. Compound CC(C)CCNC(=O)c1cccnc1Sc1ccccc1 has a viability of 96.4%. O=C(/C=C/c1cccs1)NCc1cccnc1 showed a viability of 91.2%. Work on S=C(Nc1cccc(Cl)c1)Nc1ccc2cn[nH]c2c1 yielded a viability of 77.5%. O=C(c1cccc(C(=O)N2CCN(c3ccc(F)cc3)CC2)c1)N1CCN(c2ccc(F)cc2)CC1 showed a viability of 47.4%. For Cc1cc(-c2n[nH]c(=S)n2/N=C/C(Br)=C/c2ccccc2)n[nH]1, the viability was 2.95% (active). CCCOC(=O)c1c(NC(=O)c2cnn3c2NC(c2ccccc2)CC3C(F)(F)F)sc2c1CCCC2 (configuration not stated) gave a viability of 61%. With O=C(COc1ccc(/C=N/NC(=O)c2ccc(O)cc2)cc1)Nc1ccc([N+](=O)[O-])cc1 the viability was 64.3%. In the case of CCOc1cc(N2CCOCC2)c(OCC)cc1NC(=O)COC(=O)[C@H](Cc1c[nH]c2ccccc12)NC(C)=O, the viability is reported as 87.2%. Work on CCCCCC(=O)Nc1ccc(S(=O)(=O)Nc2ccc(Cl)nn2)cc1 yielded a viability of 102%. Work on N#C/C(=C/c1ccc(N2CCCCC2)o1)C(=O)NCCc1c[nH]c2ccccc12 yielded a viability of 90.2%. With CCC(=O)Nc1ccc(C(=O)Nc2ccc3c(c2)C(=O)N(CC2CCCO2)C3=O)cc1 (configuration not stated) the viability was 93.3%. In the case of COc1ccc(C/C(C)=N/NC(=O)c2ccncc2)cc1, the viability is reported as 91.1%. In the case of CC1=CC(C)(C)Nc2ccc(OC(=O)CN3C(=O)C4CCCCC4C3=O)cc21 (configuration not stated), the viability is reported as 0.52% (active). With COCCCNC(=S)NC(=O)c1ccc([N+](=O)[O-])cc1 the viability was 95.7%. CCCn1nc(NS(=O)(=O)c2ccccc2)c2cc3cc(C)ccc3nc21 showed a viability of 91.5%. In the case of Cc1ccc(/C=N/NC(=O)COc2ccccc2-c2ccccc2)cc1, the viability is reported as 13.9%. Compound Cc1cc(C)nc(NC(=O)c2cccc([N+](=O)[O-])c2)c1 has a viability of 97.8%. Compound CCCCN(CC)C(=O)c1ccccc1Oc1ccccc1 has a viability of 85.8%. Compound COc1ccc(NC(=S)N2CCCC(CO)C2)c(OC)c1 (configuration not stated) has a viability of 100%. Work on O=C(NCCCO)/C(=C\C=C\c1ccccc1)NC(=O)c1ccccc1Cl yielded a viability of 94%. c1ccc2[nH]c(NCCN3CCOCC3)nc2c1 showed a viability of 92%. Compound C/C(=N\NC(=O)Cc1ccc(F)cc1)c1ccc(F)cc1 has a viability of 99.1%. Cn1c(C(=O)NCCN2CCc3ccccc3C2)cc2c(=O)[nH]c3ccccc3c21 gave a viability of 87.4%. In the case of COc1cccc(/C=N/Nc2ncc(C(F)(F)F)cc2Cl)c1O, the viability is reported as 2.51% (active). CCC(=O)/C=C1\Sc2ccccc2N1CC gave a viability of 89%. CCN1CCN(C(c2cccnc2)c2cc(Cl)c3cccnc3c2O)CC1 (configuration not stated) gave a viability of 45.3%. In the case of Cc1ccccc1C(CC(=O)c1cccs1)C(C#N)C#N (configuration not stated), the viability is reported as 2.37% (active). In the case of CCOC(=O)c1cnc(-c2ccccc2)nc1Oc1ccc(C)cc1, the viability is reported as 89.3%. In the case of Cc1cccc(CSc2ccc(-c3cccs3)nn2)c1, the viability is reported as 75.7%. Cc1c(/C=N/N2C(=O)C3C4C=CC(C4)C3C2=O)c2ccccc2n1C (configuration not stated) showed a viability of 90.7%. For CCOc1ccc2nc(NC(=O)c3cc([N+](=O)[O-])ccc3N3CCOCC3)sc2c1, the viability was 39.5%. With O=C(NNc1ccccc1Cl)C(O)(c1cccc(C(F)(F)F)c1)c1cccc(C(F)(F)F)c1 the viability was 3.21% (active). Work on CCC1(C(=O)c2ccccc2)C(c2cccc([N+](=O)[O-])c2)C1(C(=O)OC)C(=O)OC (configuration not stated) yielded a viability of 82.6%. Compound COC(C(=O)NCc1ccccc1C)c1ccccc1 (configuration not stated) has a viability of 90%. In the case of Cc1cc(C)c2nc3nc(C)cc(C)c3c(N)c2c1, the viability is reported as 1.48% (active). CCOC(=O)c1ccccc1NS(=O)(=O)c1ccc(OC)cc1 showed a viability of 17.6%. In the case of COc1ccc(/C=C(/NC(=O)c2ccc(C)cc2)c2nc3ccccc3[nH]2)cc1OC, the viability is reported as 87.3%. For C/C(=N\NC(=O)Cc1ccc(Cl)cc1)c1ccccn1, the viability was 4.96% (active). For COc1ccc(NC(=O)CC2C(=O)OCC3CCCCN32)cc1Cl (configuration not stated), the viability was 93.4%. Compound CCCc1nc(SCC(=O)Nc2ccc(S(=O)(=O)N(C)C)cc2)c2ccccc2n1 has a viability of 72.2%. Compound COc1ccc(S(=O)(=O)Nc2ccc(O)c(Sc3nc4ccccc4s3)c2)cc1 has a viability of 82.2%. With CC(=O)NC(C)c1nc2ccccc2n1Cc1ccccc1F (configuration not stated) the viability was 102%. With S=C(NCc1ccc(Cl)cc1)NC1CCCCC1 the viability was 66%. Compound CN(C)c1ccc(/C=N/NC(=O)c2ccc(Cn3cc(Br)cn3)o2)cc1 has a viability of 103%. In the case of CSc1nc(-c2ccccc2)nc(C(Cl)Cl)n1, the viability is reported as 3.63% (active). Work on Cc1ccc(C(=O)NCC2CCCO2)o1 (configuration not stated) yielded a viability of 106%. With CCCC(NC(=O)c1ccco1)c1nc2ccccc2[nH]1 (configuration not stated) the viability was 101%. CN(C)S(=O)(=O)c1ccc(N2CCCC2=O)c([N+](=O)[O-])c1 showed a viability of 83%. For CC(=O)c1sc(NC(=O)c2cccc3ccccc23)nc1C, the viability was 87.1%. For Cc1ccc(-n2[nH]c(C)c(/C=N/NC(=O)c3cccc([N+](=O)[O-])c3)c2=O)cc1C, the viability was 3.51% (active). For Cc1ccc2c(CC(=O)NCc3cccs3)coc2c1, the viability was 102%. For CC(C)C(=O)Nc1cccc(NC(=O)c2ccc([N+](=O)[O-])cc2Cl)c1, the viability was 96%. Work on COc1ccc(CC(=O)Nc2ccc(C(=O)NC(C)(C)C)cc2)cc1 yielded a viability of 84.5%. In the case of CC(Nc1nc(N2CCCC2)nc2ccccc12)c1ccccc1 (configuration not stated), the viability is reported as 1.19% (active). Work on CCCCc1nc(NCc2ccccc2)c(C#N)c2c1CCCC2 yielded a viability of 81%. In the case of COc1ccc(OC)c(C2C3=C(N=c4s/c(=C\c5cccc(O)c5)c(=O)n42)c2ccccc2CC3)c1 (configuration not stated), the viability is reported as 3.2% (active). With O=C(Nc1cccc2ccccc12)c1onc2c1CCCC2 the viability was 1.26% (active). Compound Cc1ccccc1OC/C(O)=C(\C#N)c1nc2ccccc2[nH]1 has a viability of 78.6%. In the case of Cc1ccc(S(=O)(=O)c2ccc(Cl)cc2)cc1S(=O)(=O)NC(C(=O)O)C(C)C (configuration not stated), the viability is reported as 97.6%. Work on CCC(C)NCCOCCOc1ccc(Br)cc1C (configuration not stated) yielded a viability of 70.2%. For COc1ccc(NC(C(=O)Nc2cccc(C(C)=O)c2)c2ccccc2)cc1 (configuration not stated), the viability was 84.6%.
